# According to PubChem BioAssay AID1159580 (chemical genetic matrix, 2015):
# Values joined by “and” are separate entries in the source; they are usually repeats but may differ in a detail not shown here. Equal entries are not always repeated. The campaign covered roughly 5,500 compounds. About 2,000 (36%) were called active. Roughly 18% stayed inconclusive and do not appear here. Some of the results follow. Unmarked numbers belong to inactive results. Rule as the data show it: active = normalized growth mostly below about 0.91 (no sharp cut-off); inconclusive = no clear call, values can overlap the other calls; inactive = mostly above about 0.92.
# Experiment: chemical genetic growth profiling, strain panel (AID 1159580);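 also: tested at 20 µM; growth read once vehicle control cultures reached saturation at 30 °C; 1 = growth at the plate median or of vehicle wells; lower values mean less growth of the strain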
# Conditions: S. cerevisiae deletion strains, growth OD
smiles,measurement,setting,value
CC1(C)C2CC[C@]3(C)C(C(=O)C=C4[C@@H]5C[C@@](C)(C(=O)O)CC[C@]5(C)CC[C@]43C)[C@@]2(C)CC[C@@H]1O (stereo not given in full),normalized growth,"locus YAL013W, strain DEP1, hits give low values",1.02
same,normalized growth,"locus YAL021C, strain ccr4, hits give low values",1.02
same,normalized growth,"locus YAL026C, strain drs2, hits give low values",0.999
same,normalized growth,"locus YAL030W, strain snc1, hits give low values",1
same,normalized growth,"locus YBL061C, strain skt5, hits give low values",1.02
same,normalized growth,"locus YBR009C, strain hhf1, hits give low values",0.93
same,normalized growth,"locus YBR021W, strain FUR4, hits give low values",0.961
same,normalized growth,"locus YBR023C, strain chs3, hits give low values",1.02
same,normalized growth,"locus YBR171W, strain sec66, hits give low values",1
same,normalized growth,"locus YBR229C, strain ROT2, hits give low values",1.06
same,normalized growth,"locus YBR231C, strain swc5, hits give low values",1.08
same,normalized growth,"locus YBR279W, strain paf1, hits give low values",1.03
same,normalized growth,"locus YCL011C, strain gbp2, hits give low values",0.988
same,normalized growth,"locus YCL016C, strain dcc1, hits give low values",1.03
same,normalized growth,"locus YCL029C, strain bik1, hits give low values",0.956
same,normalized growth,"locus YCL069W, strain vba3, hits give low values",1
same,normalized growth,"locus YCR088W, strain abp1, hits give low values",1.02
same,normalized growth,"locus YDL005C, strain med2, hits give low values",1.01
same,normalized growth,"locus YDL035C, strain GPR1, hits give low values",0.873
same,normalized growth,"locus YDL040C, strain nat1, hits give low values",1.03
same,normalized growth,"locus YDL074C, strain BRE1, hits give low values",1.02
same,normalized growth,"locus YDL101C, strain DUN1, hits give low values",1.02
same,normalized growth,"locus YDL185W, strain tfp1, hits give low values",1.04
same,normalized growth,"locus YDL192W, strain arf1, hits give low values",0.996
same,normalized growth,"locus YDR001C, strain nth1, hits give low values",1.01
same,normalized growth,"locus YDR069C, strain doa4, hits give low values",1
same,normalized growth,"locus YDR101C, strain arx1, hits give low values",0.98
same,normalized growth,"locus YDR137W, strain rgp1, hits give low values",0.879
same,normalized growth,"locus YDR159W, strain sac3, hits give low values",0.908
same,normalized growth,"locus YDR162C, strain NBP2, hits give low values",0.986
same,normalized growth,"locus YDR195W, strain ref2",1.07
same,normalized growth,"locus YDR297W, strain sur2, hits give low values",0.978
same,normalized growth,"locus YDR318W, strain mcm21, hits give low values",0.997
same,normalized growth,"locus YDR334W, strain swr1, hits give low values",0.964
same,normalized growth,"locus YDR335W, strain msn5, hits give low values",1.01
same,normalized growth,"locus YDR388W, hits give low values",1.01
same,normalized growth,"locus YDR392W, strain spt3, hits give low values",1.02
same,normalized growth,"locus YDR502C, strain sam2, hits give low values",0.968
same,normalized growth,"locus YEL003W, strain gim4, hits give low values",0.932
same,normalized growth,"locus YEL037C, strain rad23, hits give low values",1
same,normalized growth,"locus YEL061C, strain CIN8 (second series), hits give low values",1.01
same,normalized growth,"locus YER015W, strain faa2, hits give low values",1.02
same,normalized growth,"locus YER016W, strain bim1, hits give low values",1.01
same,normalized growth,"locus YER110C, hits give low values",1.04
same,normalized growth,"locus YER111C, strain swi4, hits give low values",1.03
same,normalized growth,"locus YER155C, strain BEM2 (second series), hits give low values",1.13
same,normalized growth,"locus YER155C, strain BEM2, hits give low values",1.06
same,normalized growth,"locus YER167W, strain BCK2, hits give low values",1.07
same,normalized growth,"locus YFR010W, strain ubp6, hits give low values",0.943
same,normalized growth,"locus YGL078C, strain dbp3, hits give low values",0.907 (active)
same,normalized growth,"locus YGL086W, strain mad1, hits give low values",1.01
same,normalized growth,"locus YGL167C, strain pmr1, hits give low values",0.996
same,normalized growth,"locus YGL173C, strain kem1, hits give low values",0.876 (active)
same,normalized growth,"locus YGL227W, strain vid30, hits give low values",1.02
same,normalized growth,"locus YGL240W, strain doc1, hits give low values",0.986
same,normalized growth,"locus YGL248W, strain PDE1, hits give low values",0.985
same,normalized growth,"locus YGL253W, strain hxk2, hits give low values",1.02
same,normalized growth,"locus YGR078C, strain PAC10, hits give low values",1.02
same,normalized growth,"locus YGR135W, strain pre9, hits give low values",0.981
same,normalized growth,"locus YGR252W, strain gcn5, hits give low values",0.833
same,normalized growth,"locus YHR013C, strain ard1, hits give low values",1.1
same,normalized growth,"locus YHR027C, strain rpn1, hits give low values",0.956
same,normalized growth,"locus YHR030C, strain SLT2, hits give low values",1.07 and 0.991
same,normalized growth,"locus YHR079C, strain IRE1 (second series), hits give low values",1.02
same,normalized growth,"locus YHR079C, strain IRE1, hits give low values",0.973
same,normalized growth,"locus YHR094C, strain hxt1, hits give low values",1.03
same,normalized growth,"locus YHR129C, strain ARP1, hits give low values",1.07
same,normalized growth,"locus YHR142W, strain chs7, hits give low values",1.01
same,normalized growth,"locus YHR200W, strain rpn10, hits give low values",1.03
same,normalized growth,"locus YIL066C, strain RNR3, hits give low values",1.03
same,normalized growth,"locus YIL073C, strain SPO22, hits give low values",0.956
same,normalized growth,"locus YIL125W, strain kgd1, hits give low values",1.01
same,normalized growth,"locus YIR030C, strain dcg1, hits give low values",1.01
same,normalized growth,"locus YJL092W, strain hpr5, hits give low values",1.02
same,normalized growth,"locus YJL095W, strain BCK1 (second series), hits give low values",1.02
same,normalized growth,"locus YJL095W, strain BCK1, hits give low values",0.971 and 0.979
same,normalized growth,"locus YJL115W, strain asf1, hits give low values",1.01
same,normalized growth,"locus YJL129C, strain trk1, hits give low values",1.04
same,normalized growth,"locus YJL134W, strain LCB3, hits give low values",1.05
same,normalized growth,"locus YJL154C, strain vps35, hits give low values",1.01
same,normalized growth,"locus YJL164C, strain tpk1, hits give low values",0.946
same,normalized growth,"locus YJL166W, strain qcr8, hits give low values",0.974
same,normalized growth,"locus YJL168C, strain set2, hits give low values",1.03
same,normalized growth,"locus YJL187C, strain SWE1 (second series), hits give low values",1
same,normalized growth,"locus YJR043C, strain POL32, hits give low values",0.99
same,normalized growth,"locus YJR066W, strain TOR1, hits give low values",0.953
same,normalized growth,"locus YJR075W, strain HOC1, hits give low values",1.04
same,normalized growth,"locus YKL009W, strain mrt4, hits give low values",0.864 (active)
same,normalized growth,"locus YKL068W, hits give low values",1.08 [resistant] (active)
same,normalized growth,"locus YKL085W, strain MDH1 (second series), hits give low values",1.07 [resistant] (active)
same,normalized growth,"locus YKL085W, strain MDH1, hits give low values",1.07 [resistant] (active)
same,normalized growth,"locus YKL160W, strain elf1, hits give low values",1.01
same,normalized growth,"locus YKL190W, strain CNB1, hits give low values",1.08
same,normalized growth,"locus YKR001C, strain vps1, hits give low values",0.992
same,normalized growth,"locus YKR026C, strain gcn3, hits give low values",1.02
same,normalized growth,"locus YKR091W, strain srl3, hits give low values",1.01
same,normalized growth,"locus YLL001W, strain dnm1, hits give low values",0.952
same,normalized growth,"locus YLL026W, hits give low values",1.01
same,normalized growth,"locus YLL041C, strain sdh2, hits give low values",1.03
same,normalized growth,"locus YLR027C, strain aat2, hits give low values",1
same,normalized growth,"locus YLR039C, strain RIC1, hits give low values",1.03
same,normalized growth,"locus YLR058C, strain SHM2, hits give low values",1.01
same,normalized growth,"locus YLR102C, strain apc9, hits give low values",1.03
same,normalized growth,"locus YLR113W, strain HOG1, hits give low values",0.974
same,normalized growth,"locus YLR221C, strain rsa3, hits give low values",0.918
same,normalized growth,"locus YLR258W, strain gsy2, hits give low values",1
same,normalized growth,"locus YLR262C, strain YPT6 (second series), hits give low values",0.88
same,normalized growth,"locus YLR262C, strain YPT6, hits give low values",0.933
same,normalized growth,"locus YLR268W, strain sec22, hits give low values",0.953
same,normalized growth,"locus YLR320W, strain mms22, hits give low values",0.941
same,normalized growth,"locus YLR330W, strain CHS5, hits give low values",1.06
same,normalized growth,"locus YLR342W, strain FKS1 (second series), hits give low values",0.977
same,normalized growth,"locus YLR342W, strain FKS1, hits give low values",0.961
same,normalized growth,"locus YLR357W, strain rsc2, hits give low values",1.08
same,normalized growth,"locus YLR370C, strain arc18, hits give low values",1.04
same,normalized growth,"locus YLR371W, strain rom2, hits give low values",1.04
same,normalized growth,"locus YLR384C, strain iki3, hits give low values",1.03
same,normalized growth,"locus YLR418C, strain cdc73, hits give low values",0.991
same,normalized growth,"locus YML016C, strain PPZ1, hits give low values",1.05
same,normalized growth,"locus YML032C, strain rad52, hits give low values",0.973
same,normalized growth,"locus YML120C, strain ndi1, hits give low values",0.933
same,normalized growth,"locus YML124C, strain tub3, hits give low values",1.03
same,normalized growth,"locus YMR058W, strain fet3, hits give low values",0.983
same,normalized growth,"locus YMR078C, strain ctf18, hits give low values",1.04
same,normalized growth,"locus YMR125W, strain sto1, hits give low values",1.12 [resistant] (active)
same,normalized growth,"locus YMR129W, hits give low values",1.02
same,normalized growth,"locus YMR205C, strain PFK2, hits give low values",0.99
same,normalized growth,"locus YMR223W, strain ubp8, hits give low values",0.978
same,normalized growth,"locus YMR231W, strain pep5, hits give low values",0.99
same,normalized growth,"locus YMR307W, strain GAS1, hits give low values",0.902
same,normalized growth,"locus YNL067W, strain RPL9B, hits give low values",0.987
same,normalized growth,"locus YNL071W, strain lat1, hits give low values",0.996
same,normalized growth,"locus YNL128W, strain TEP1, hits give low values",1.05
same,normalized growth,"locus YNL153C, strain GIM3, hits give low values",0.982
same,normalized growth,"locus YNL183C, strain NPR1, hits give low values",0.933
same,normalized growth,"locus YNL209W, strain ssb2, hits give low values",1.03
same,normalized growth,"locus YNL233W, strain BNI4, hits give low values",0.992
same,normalized growth,"locus YNL248C, strain rpa49, hits give low values",1.01
same,normalized growth,"locus YNL250W, strain rad50, hits give low values",0.998
same,normalized growth,"locus YNL271C, strain bni1, hits give low values",0.994
same,normalized growth,"locus YNL298W, strain CLA4, hits give low values",0.942
same,normalized growth,"locus YNL307C, strain MCK1, hits give low values",1.03
same,normalized growth,"locus YNL322C, strain KRE1 (second series), hits give low values",0.982
same,normalized growth,"locus YNL322C, strain KRE1, hits give low values",1.05
same,normalized growth,"locus YNR049C, strain mso1, hits give low values",1.03
same,normalized growth,"locus YNR052C, strain pop2, hits give low values",0.955
same,normalized growth,"locus YOL006C, strain TOP1, hits give low values",0.968
same,normalized growth,"locus YOL012C, strain htz1",1.55
same,normalized growth,"locus YOL147C, strain pex11, hits give low values",1.03
same,normalized growth,"locus YOR001W, strain rrp6, hits give low values",0.886 (active)
same,normalized growth,"locus YOR061W, strain CKA2, hits give low values",1.04
same,normalized growth,"locus YOR069W, strain VPS5, hits give low values",1.05
same,normalized growth,"locus YOR070C, strain gyp1, hits give low values",1.01
same,normalized growth,"locus YOR080W, strain dia2, hits give low values",1
same,normalized growth,"locus YOR083W, strain WHI5, hits give low values",0.922
same,normalized growth,"locus YOR106W, strain vam3, hits give low values",0.925
same,normalized growth,"locus YOR136W, strain idh2, hits give low values",1.01
same,normalized growth,"locus YOR144C, strain elg1, hits give low values",1.02
same,normalized growth,"locus YOR184W, strain ser1, hits give low values",0.857 (active)
same,normalized growth,"locus YOR231W, strain MKK1, hits give low values",0.966
same,normalized growth,"locus YOR265W, strain rbl2, hits give low values",1
same,normalized growth,"locus YOR270C, strain vph1, hits give low values",0.918
same,normalized growth,"locus YOR290C, strain snf2, hits give low values",0.989
same,normalized growth,"locus YOR316C, strain cot1, hits give low values",1.03
same,normalized growth,"locus YPL051W, strain arl3, hits give low values",1.02
same,normalized growth,"locus YPL055C, strain LGE1, hits give low values",1.06
same,normalized growth,"locus YPL078C, strain atp4, hits give low values",1.02
same,normalized growth,"locus YPL106C, strain sse1, hits give low values",1.13
same,normalized growth,"locus YPL240C, strain hsp82, hits give low values",1.01
same,normalized growth,"locus YPL256C, strain CLN2, hits give low values",1.05
same,normalized growth,"locus YPR119W, strain clb2, hits give low values",1.03
same,normalized growth,"locus YPR141C, strain kar3, hits give low values",1.05
same,normalized growth,"locus YPR163C, strain tif3, hits give low values",1.03
same,normalized growth,"locus YPR167C, strain met16, hits give low values",1.02
same,normalized growth,"strain wtn01, hits give low values",0.966
